# High-throughput results: PubChem, several laboratories
# HIV RNase H inh: blocks HIV-1 RNase H cleavage of RNA/DNA duplex; 65,000 tested, 1.9% active; RT-RNase H RNA/DNA duplex cleavage, fluorescence; AID 565; inhibition, % at 10 µM; in the data active means inhibition above about 50%
# RmlC RmlD mix: mixture blocks RmlC and RmlD coupled enzyme activity | RmlC/RmlD coupled enzyme inhibition, 384-well mixture HTS | inhibition, % at 5.5 µM | 110,000 tested, 0.39% active; in the data active means inhibition above about 30%, passing the limit was not always enough
# RmlCD artifact: shows fluorescent artifact in RmlC/RmlD assay, dose-response counter-screen; shares compounds with RmlC RmlD mix; RmlC/RmlD assay fluorescence artifact counter-screen; calls only; 360 tested, 96% active; call rule not given here;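 further: compound alone with no enzyme and no substrates present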
# * marks the source's active call; other numbers are inactive results; i = inactive; . = not tested or not shown; + = active, no number. The full list was thinned out, with hits kept by preference.
SMILES,HIV RNase H inh,RmlC RmlD mix,RmlCD artifact
NS(=O)(=O)c1ccc(S(=O)(=O)N2CCCC2)cc1,.,7.2,.
COCCCn1cnc2oc3nc4ccccc4nc3c2c1=O,-18.4,50.1*,+
CC(=O)NC(NC(C)=O)c1ccc(Br)cc1,-13.1,-8.2,.
Cc1cc(OCC(=O)NCCCN2CCOCC2)cc(C)c1Cl,2.8,4.0,.
COc1ccc(OC)c(S(=O)(=O)N2CCC(C(=O)Nc3cccc(C)c3C)CC2)c1,-3.8,3.3,.
Cc1cc(=O)oc2c(CN3CCC(C)CC3)c(O)c(Cl)cc12,5.4,148.6*,+
N#Cc1c(-c2ccco2)cc(-c2ccccn2)nc1N,6.0,46.5*,+
COc1ccc(-c2oc3ncn4nc(COc5ccccc5)nc4c3c2-c2ccc(OC)cc2)cc1,35.9,117.4*,+
Cc1ccccc1NC(=O)c1nc[nH]c1C(=O)NCc1ccccc1,-19.7,-40.0,.
NC(=O)c1ccc(-c2ncc(-c3ccccc3)o2)cc1,-20.2,72.9*,+
CCCSC1=C(C#N)C(c2cc(OC)ccc2OC)CC(=O)N1 (configuration not stated),-45.1,12.1,.
Cc1ccccc1-n1c(=O)c(C#N)cc2c(=O)n3ccccc3nc21,.,123.1,.
CCC(c1nnnn1Cc1ccco1)N1CCC(C(N)=O)CC1 (configuration not stated),-5.7,.,.
COc1ccc(-c2csc(NC(=O)C3CCCCN3S(=O)(=O)c3ccccc3)n2)cc1 (configuration not stated),.,-10.1,.
CCc1cc(=O)oc2c(CN3CCN(C)CC3)c(O)c(Cl)cc12,-2.1,125.9*,+
NC(=O)c1nn(-c2ccccc2)nc1N,-8.0,43.5*,+
Cc1nnc2sc(-c3ccc(NC(=O)c4cccnc4)cc3)nn12,2.5,.,.
CC(C)OC(=O)c1c(N)n(CCCN2CCOCC2)c2nc3ccccc3nc12,.,37.5*,+
Cc1cccc(C)c1NC(=O)CSCC(=O)O,-3.7,.,.
Fc1ccc(-c2nnc3sc(C4COc5ccccc5O4)nn23)cc1 (configuration not stated),-15.3,-27.8,.
COc1cccc(C(=O)N2CCN(c3ncccn3)CC2)c1,-11.4,-11.7,.
CC1CCCCN1C(=O)CSc1nc2cc3c(cc2c(=O)n1Cc1ccc2c(c1)OCO2)OCO3 (configuration not stated),2.5,-17.6,.
CCN(C(=O)CSc1nc2cc(C(=O)OC)ccc2c(=O)n1Cc1ccco1)c1cccc(C)c1,2.0,2.1,.
CCC(Sc1nc(=O)cc(N)n1-c1ccccc1)C(=O)Nc1ccc(Cl)cn1 (configuration not stated),-6.4,.,.
Cc1cc(C(F)(F)F)c(C#N)c(=O)[nH]1,.,32.3*,+
SMILES,HIV RNase H inh,RmlC RmlD mix,RmlCD artifact
CCN(CC)C(=O)C1=C(C)NC(=S)NC1c1cn(-c2ccccc2)nc1-c1ccc(Cl)cc1 (configuration not stated),.,-9.9,.
CC1CCN(C(c2cc3cc4c(cc3[nH]c2=O)OCO4)c2nnnn2CC2CCCO2)CC1 (configuration not stated),4.0,6.9,.
CCOc1ccc2[nH]c(=O)c(CN(Cc3ccco3)C(CC)c3nnnn3Cc3ccccc3)cc2c1 (configuration not stated),19.9,-6.6,.
CCC(C)/C=C(C)/C=C/C1=CC2=C(Cl)C(=O)C(C)(OC(C)=O)C(=O)C2=CO1 (configuration not stated),.,32.5*,+
COc1cccc(C2/C(=C(\O)c3ccc4c(c3)OCCO4)C(=O)C(=O)N2CCCN(C)C)c1OC (configuration not stated),-7.9,.,.
CCCC(=O)Nc1ccc(-c2nc3cc(C)ccc3o2)cc1,18.5,-22.4,.
COC(=O)c1ccc(-c2cc(C(=O)O)c3cc4c(cc3n2)OCCO4)cc1,-13.3,47.5*,+
Cc1cccc2nc(CSc3nnc4ccccn34)cn12,.,-8.4,.
C=CCn1c(=N)c(C(=O)NCCCOC)cc2c(=O)n3ccccc3nc21,-10.2,66.0*,+
CC(C)(C)NC(=O)CN(C(=O)C1(C)CC(=O)N=C2C=CC=CN21)C1CCCC1 (configuration not stated),0.2,39.2*,+
CC1=C(C#N)C(c2ccoc2)C(C(=O)OCc2ccccc2)=C(N)S1 (configuration not stated),-46.6,3.4,.
CC1(C)Cc2nc(NCCCO)c(C#N)cc2CO1,-11.5,44.2*,+
CCSc1nnc(NC(=O)Cc2ccc(OC)c(OC)c2)s1,.,5.1,.
Cc1ccc2cc(CCNC(=O)c3ccco3)c(=O)[nH]c2c1,1.6,12.2,.
CCOc1ccccc1NC(=O)N1CCC(NC(=O)c2ccccc2C)CC1,1.0,-15.5,.
Cc1ccccc1OCC(=O)Nc1ccc2c(c1)COC2=O,1.6,2.1,.
COc1ccc(OC)c(NC(=O)C23CCC(C)(C(=O)C2)C3(C)C)c1 (configuration not stated),-3.2,-13.5,.
O=C(NC(C(=O)c1ccccc1)n1c(=O)cc[nH]c1=S)c1ccccc1 (configuration not stated),.,6.2,.
Cn1c(SCC(=O)NCc2ccco2)nnc1-c1ccccc1,.,-17.3,.
O=C(COc1ccccc1F)NC1CCN(Cc2ccccc2)CC1,.,-5.5,.
Cc1cc(C(=O)OCCO)c(C#N)c(N)n1,-2.1,45.6*,+
COCCN(CCOC)C(=O)c1cc2c(=O)n3ccccc3nc2s1,7.3,115.1*,+
CN(C)CCNC(=O)c1coc(=O)c(Br)c1,-3.4,61.9*,+
